# A selection: hits, their analogues and other compounds. The true share with any hit is near 2.1%.
# NR2F2 inh: NR2F2 transcriptional activity inhibitors, primary screen, cell-based, luciferase reporter, HEK293T, luminescence | HEK293T NGFI-A luciferase reporter | COUP transcription factor 2 (Homo sapiens), P24468 | actives 0.7% (n = 370,000) | inhibition, % at 8.6 µM;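 active = inhibition above a per-plate cutoff, mean inhibition of test wells between control levels plus 3 SD, cut at about 38% in these data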;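 also: cells cotransfected with COUP-TFII expression vector driving the NGFI-A reporter; 0% = median of COUP-TF2 test wells and 100% = reporter-only cells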
# Gli-Sufu antag: Gli-Sufu pathway antagonists, primary screen, luciferase luminescence, Sufu-KO-LIGHT cells, uHTS; Sufu-KO-LIGHT fibroblasts, Gli luciferase reporter luminescence; inhibition, % at 5 µM; actives 0.74% (n = 340,000);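 active = inhibition above about 55%, limit read from the data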;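 also: 0% = DMSO-treated cells and 100% = wells with medium but no cells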
# GalR3 antag: GalR3 antagonists in HEK293 cells, primary screen, cell-based, fluorescence readout. Galanin receptor type 3 (Homo sapiens), O60755. HEK293 GalR3-CNG cAMP membrane potential fluorescence; galR3 body fused to GalR1 C-terminus. inhibition, % at 3 µM. actives 0.44% (n = 360,000). AID 651719, 2012;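 active = inhibition above the screen-wide average plus 3 SD, cut at about 13% in these data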;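 also: forskolin and galanin both at EC90 stimulate the cells; cAMP rise reported by CNG channel membrane potential dye signal; 0% = forskolin plus galanin with DMSO and 100% = forskolin alone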
# Target sequence (O60755 1-299 limits assumed): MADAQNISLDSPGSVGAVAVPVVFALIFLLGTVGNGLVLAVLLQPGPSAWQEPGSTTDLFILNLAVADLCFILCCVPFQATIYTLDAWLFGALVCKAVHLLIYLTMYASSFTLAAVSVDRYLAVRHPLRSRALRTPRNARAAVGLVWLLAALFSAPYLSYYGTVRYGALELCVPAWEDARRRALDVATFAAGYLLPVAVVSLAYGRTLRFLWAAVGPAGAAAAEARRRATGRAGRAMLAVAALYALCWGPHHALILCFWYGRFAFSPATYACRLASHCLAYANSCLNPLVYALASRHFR
# aDG glyco up: activators of alpha-DG glycosylation, primary screen, uHTS, Pro5-aDG cells, AlphaScreen | alpha-DG glycosylation AlphaScreen (IIH6); 0% Pro5, 100% B10-LARGE cell signal | activation, % at 10 µM | actives 0.22% (n = 360,000) | AID 624168, 2012;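 active = activation of at least 8% versus controls, or a plate z-score of at least 8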;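 also: Pro5 are CHO cells carrying HIG-tagged alpha-DG that lacks glycosylation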
# Env fusion inh: inhibitors of HIV-1 Env-driven cell-cell fusion, primary screen, HeLa-JRFL effector, CEM21 target cells, luciferase. inhibition, % at 12.3 µM. actives 1.1% (n = 360,000). AID 651610, 2012;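 active = mean replicate inhibition score of at least 50 and every replicate individually at or above 50; inconclusive = only one of the two criteria met; inactive = mean below 50 and not all replicates reaching 50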;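 also: 0% = plate neutral controls and 100% = maraviroc near 300 nM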
# Numbers without * were called inactive; ? = inconclusive; . = no result given; [ ] = remark or other dose.
SMILES,NR2F2 inh,Gli-Sufu antag,GalR3 antag,aDG glyco up,Env fusion inh
CC1CC(C)CN(S(=O)(=O)c2ccc(Oc3ccc([N+](=O)[O-])cc3)cc2)C1 (stereo not given),11,10,-9,0,56*
O=C1C=C(c2ccc(F)cc2OCc2ccccc2)C[C@@H](c2ccc(Cl)cc2)C1,-7,10,-4,1,76*
CC(C)NC(=O)Nc1ccc2c(c1)C(=O)N([C@H](C)CO)C[C@H](C)[C@@H](CN(C)S(=O)(=O)c1ccc(Cl)cc1)OCCCC[C@@H](C)O2,.,.,.,.,-43[16.7 µM]
COCC(=O)N1C[C@@H](C)[C@@H](OC)CN(C)C(=O)c2cc(NC(=O)NC(C)C)ccc2OC[C@H]1C,.,.,.,.,7[16.7 µM]
CCOc1ccc(N(C)S(=O)(=O)c2cc(-c3cc(C)no3)ccc2C(C)C)cc1,15,33,3,0,79*
COc1ccc(C(=O)C(C)N(C(=O)c2ccc(Cl)cc2Cl)N2C(=O)C3C4C=CC(C4)C3C2=O)cc1 (stereo not given),-9,0,-8,0,123*
CC(=O)NCCc1nc(-c2ccc(Cl)cc2)no1,-8,-16,-3,0,-24
CC(C)[C@H](C)NC(=O)N(C)C[C@H]1OCc2ccccc2-c2ccccc2C(=O)N([C@@H](C)CO)C[C@@H]1C,.,.,.,.,56*[16.7 µM]
C[C@@H]1CCCCO[C@@H](CN(C)C(=O)c2ccncc2)[C@@H](C)CN([C@H](C)CO)C(=O)c2cc(NS(=O)(=O)c3ccc(F)cc3)ccc2O1,.,.,.,.,0[16.7 µM]
O=C(Nc1ccccc1)c1nc[nH]c1C(=O)NCCCNC(=O)c1[nH]cnc1C(=O)Nc1ccccc1,5,-6,3,0,18
O=C(C[C@@H]1C[C@@H]2c3cc(NC(=O)Cc4ccncc4)ccc3O[C@@H]2[C@H](CO)O1)NCc1cccnc1,.,.,.,.,-6[16.7 µM]
COc1ccc([C@@H]2[C@@H]3C(=O)N(C(C)(C)C)C(=O)[C@@H]3[C@]3(C)C(=O)N(c4cccc(Cl)c4)C(=O)N23)cc1,6,0,-4,0,61*
COc1c(F)c(F)c(C(=O)Nc2ccc(N3CCN(Cc4ccccc4)CC3)cc2)c(F)c1F,31,9,-6,2,65*
CN(CC(=O)NCCc1ccc(S(N)(=O)=O)cc1)CC(=O)Nc1ccc(Cl)c(C(F)(F)F)c1,24,-1,-7,0,93*
CCC(=O)NC(c1ccc(Cl)cc1Cl)c1ccc2cccnc2c1O (stereo not given),-16,89*,-2,0,-3
CC(C)NC(=O)N(C)C[C@@H]1Oc2cc(C#Cc3ccc(F)cc3)ccc2S(=O)(=O)N([C@H](C)CO)C[C@@H]1C,.,.,.,.,17[16.7 µM]
C[C@@H]1CCCCO[C@@H](CN(C)S(=O)(=O)c2cccs2)[C@@H](C)CN([C@H](C)CO)C(=O)c2cc(N(C)C)ccc2O1,.,.,.,.,9[16.7 µM]
O=C(C[C@@H]1C[C@@H]2c3cc(NC(=O)C4CCC4)ccc3O[C@@H]2[C@@H](CO)O1)NCC1CC1,.,.,.,.,-2[16.7 µM]
CO[C@H]1CN(C)C(=O)c2cc(NC(=O)Nc3c(C)noc3C)ccc2OC[C@H](C)N(C)C[C@H]1C,.,.,.,.,3[16.7 µM]
CCCCOc1ccccc1NC(=O)c1ccco1,12,-7,-4,0,.
C[C@@H]1CCCCO[C@@H](CN(C)C(=O)c2ccncc2)[C@H](C)CN([C@@H](C)CO)C(=O)c2cc(NS(C)(=O)=O)ccc2O1,.,.,.,.,-8[16.7 µM]
C[C@@H]1CCCCO[C@@H](CN(C)Cc2ccc(C(F)(F)F)cc2)[C@H](C)CN([C@H](C)CO)C(=O)c2cc(NC(=O)Nc3ccc(F)cc3)ccc2O1,.,.,.,.,60*[16.7 µM]
Cc1ccc(Nc2cc(C)nn2-c2nc(C)cc(=O)[nH]2)cc1,.,92*,.,0,.
C[C@H](CO)N1C[C@H](C)[C@H](CN(C)S(=O)(=O)c2ccc(F)cc2)Oc2ccc(NC(=O)Nc3ccccc3)cc2CC1=O,.,.,.,.,55*[16.7 µM]
COc1ccc(COC(=O)C2=C(C)NC(=O)NC2c2ccc(OC)cc2)cc1 (stereo not given),20,-5,0,0,72*
SMILES,NR2F2 inh,Gli-Sufu antag,GalR3 antag,aDG glyco up,Env fusion inh
COc1ccc(S(=O)(=O)N(C)C[C@@H]2Oc3ccc(NC(=O)C4CCCCC4)cc3C(=O)N([C@H](C)CO)C[C@@H]2C)cc1,.,.,.,.,-52[16.7 µM]
C[C@H]1CN([C@@H](C)CO)C(=O)c2ccccc2-c2ccccc2CO[C@H]1CN(C)Cc1ccc(F)cc1,.,.,.,.,73*[16.7 µM]
CCCc1cn(CC[C@@H]2CC[C@@H](NC(=O)Cc3cccnc3)[C@@H](CO)O2)nn1,.,.,.,.,4[16.7 µM]
O=C(NCc1ccccc1)C1=C[C@@H](c2csc3ccccc23)C[C@@H](OCCCCO)O1,24,37,-7,.,81*
Cc1ccc(-n2c(Cc3cccs3)nnc2SCc2ccc(Br)cc2)cc1,2,.,.,.,.
COc1ccc(NC(=O)N(C)C[C@@H]2OCCCC[C@@H](C)Oc3ccc(NC(=O)Nc4ccc(F)cc4)cc3C(=O)N([C@@H](C)CO)C[C@H]2C)cc1,.,.,.,.,-11[16.7 µM]
Nc1nc2ccccc2cc1C(=O)NCc1ccc(Cl)cc1Cl,.,.,.,1,.
CN1CCc2c(sc(NC(=O)c3ccc4ccccc4c3)c2C(N)=O)C1,.,.,.,19*,.
C[C@H]1CCCCO[C@@H](CN(C)C(=O)Cc2ccccc2)[C@@H](C)CN([C@@H](C)CO)C(=O)c2cc(NC(=O)Cc3ccccc3)ccc2O1,.,.,.,.,-8[16.7 µM]
CNC[C@H]1OCCCC[C@H](C)Oc2ccc(NC(=O)Nc3c(C)noc3C)cc2C(=O)N([C@@H](C)CO)C[C@@H]1C,.,.,.,.,-8[16.7 µM]
Cc1ccc(-c2nn(-c3ccccc3)cc2C=C2C(=O)CC(C)(C)CC2=O)cc1,-18,-44,-4,1,.
CNC(=O)C[C@@H]1CC[C@@H]2[C@H](COc3ccc(NC(=O)Nc4ccccc4F)cc3C(=O)N2C)O1,.,.,.,.,3[16.7 µM]
FC(F)(F)c1cc(CCN2CCNC[C@@H]2CC2CCCCC2)cc(C(F)(F)F)c1,-11,-10,-3,-1,85*
Cc1cc2ncn(S(=O)(=O)N3CCCCC3)c2cc1C,-1,9,-1,0,83*
Cc1noc(C)c1NC(=O)Nc1cccc2c1O[C@@H](CN(C)S(=O)(=O)c1ccc(Cl)cc1)[C@H](C)CN([C@@H](C)CO)C2=O,.,.,.,.,-2[16.7 µM]
O=C(Nc1ccccc1C(=O)Nc1nnc(C(F)(F)F)s1)c1ccccc1,4,76*,-5,0,44
O=C(C[C@H]1C[C@H]2c3cc(NC(=O)C4CCC4)ccc3O[C@H]2[C@H](CO)O1)NCC(F)(F)F,.,.,.,.,37[16.7 µM]
CC(NC(=O)c1cc(S(=O)(=O)N(C)C)ccc1N1CCCC1)C1CC2CCC1C2 (stereo not given),5,14,1,0,72*
